Data reported in PubChem BioAssay (NCI).
Where “and” joins values, the source holds several entries; their conditions need not be identical. Equal values may be shown once. About 79,000 compounds went through this panel and 15% of them were active in at least one assay; those are over-represented in the sample as a whole. Where a structure was tested more than once in an assay, its records may differ in their call. Calls of active or inactive are those of the source. No stated cut-off is given here; in the data, active means growth inhibition above about 70%; inactive means the rest.

Columns and labels:
[1] = NCI Yeast Anticancer Drug Screen. Data for the rad50 strain (AID 155);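 further: 0% = growth of vehicle-only cultures of the same strain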; conditions: S. cerevisiae rad50 strain growth inhibition, stronger effect = higher value
Method in brief: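 Growth of the mutant yeast was measured after compound exposure and referenced to vehicle-treated cultures.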

[2] = NCI Yeast Anticancer Drug Screen. Data for the mec2-1 strain (AID 157); conditions: S. cerevisiae mec2-1 strain, stronger effect = higher value
Method in brief: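 Mutant yeast (mec2-1) grown with compound; growth inhibition relative to vehicle control reported.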

[3] = NCI Yeast Anticancer Drug Screen. Data for the sgs1 mgt1 strain (AID 161);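 further: 0% = growth of cultures given vehicle only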; conditions: S. cerevisiae sgs1 mgt1 strain, stronger effect = higher value
Method in brief: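 Yeast cells carrying a defined DNA-repair defect were exposed to test compounds. Growth inhibition was measured relative to vehicle-treated controls.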

[4] = NCI Yeast Anticancer Drug Screen. Data for the cln2 rad14 strain (AID 165);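 further: 0% = growth equal to vehicle treated cultures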; conditions: S. cerevisiae cln2 rad14 strain, stronger effect = higher value
Method in brief: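 Readout is yeast growth inhibition versus vehicle-treated controls, using a strain with cln2 and rad14 alterations exposed to compound.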

[5] = NCI Yeast Anticancer Drug Screen. Data for the bub3 strain (AID 167); conditions: S. cerevisiae bub3 mutant strain, stronger effect = higher value
Method in brief: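 Whole-cell yeast assay. The mutant strain was incubated with compounds, and growth inhibition was determined by comparison with vehicle-treated cells.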

[6] = NCI Yeast Anticancer Drug Screen. Data for the mlh1 rad18 strain (AID 175); conditions: S. cerevisiae mlh1 rad18 strain growth inhibition, stronger effect = higher value
Method in brief: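 Genetically defined yeast (DNA repair-deficient) exposed to compounds; growth inhibition determined relative to vehicle.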

[7] = at 5.0 µM (retest, dose inferred, filed as 0.5)
[8] = at 50.0 µM (retest, dose inferred, filed as 5.0)

Measured: growth inhibition

Cc1c([C@H](C)[C@@H]2NC[C@@H](C)C[C@H]2O)ccc2c1C[C@H]1[C@H]2CC=C2C[C@@H](O)CC[C@@]21C
85% (active) and 6% (inactive): [3]; [8]
inactive: [1]; [7] 10% and -5% | [2]; [7] -1% | [2]; [8] 52% and 0% | [3]; [7] 7% and -12% | [4]; [7] -6% and -7% | [4]; [8] 58% and 8% | [5]; [7] 11% and -18% | [6]; [7] 2% and 0% | [6]; [8] 59% and 40%
active: [1]; at 50.0 µM 84.3% and 88.5% | [2]; at 50.0 µM 75.2% and 79.2% | [3]; at 50.0 µM 76.8% and 86.2% | [4]; at 50.0 µM 77.3% and 82.8% | [6]; at 50.0 µM 85% and 87.5%
86.2% (active) and 19.4% (inactive): [5]; at 50.0 µM
71% (active) and 36% (inactive): [1]; [8]
74% (active) and 1% (inactive): [5]; [8]

O=P(Nc1cccc(Cl)c1)(Oc1ccccc1)N(CCCl)CCCl (centres undefined)
active: [1]; at 50.0 µM 90.2% | [2]; at 50.0 µM 90.2% | [3]; at 50.0 µM 92.1% | [4]; at 50.0 µM 89.8% | [5]; at 50.0 µM 88.7% | [6]; at 50.0 µM 88.2%
inactive: [1]; [7] 40% | [1]; [8] 40% | [2]; [7] 30% | [2]; [8] 30% | [3]; [7] 43% | [3]; [8] 43% | [4]; [7] 20% | [4]; [8] 20% | [5]; [7] 26% | [5]; [8] 26% | [6]; [7] 21% | [6]; [8] 21%

CCC1CCCCN1CC(C(C)=O)C(c1ccccc1)c1c(O)c2ccccc2oc1=O (centres undefined)
inactive: [1]; [7] 13% | [1]; [8] 13% | [2]; [7] 0% | [2]; [8] 0% | [2]; at 50.0 µM 64.8% | [3]; [7] 5% | [3]; [8] 5% | [4]; [7] -6% | [4]; [8] -6% | [5]; [7] 6% | [5]; [8] 6% | [6]; [7] 7% | [6]; [8] 7%
active: [1]; at 50.0 µM 78.2% | [3]; at 50.0 µM 79.3% | [4]; at 50.0 µM 72.5% | [5]; at 50.0 µM 71.3% | [6]; at 50.0 µM 75.3%

CC(=O)C(CN(C(C)C)C(C)C)C(c1ccccc1)c1c(O)c2ccccc2oc1=O (centres undefined)
active: [1]; at 50.0 µM 72% | [5]; at 50.0 µM 70.3% | [6]; at 50.0 µM 70.1%
inactive: [1]; [7] 17% | [1]; [8] 17% | [2]; [7] 11% | [2]; [8] 11% | [2]; at 50.0 µM 47.4% | [3]; [7] 8% | [3]; [8] 8% | [3]; at 50.0 µM 58.7% | [4]; [7] -3% | [4]; [8] -3% | [4]; at 50.0 µM 58% | [5]; [7] 13% | [5]; [8] 13% | [6]; [7] 12% | [6]; [8] 12%

O=C(O)C1(c2ccccc2)OC1c1ccccc1 (centres undefined)
inactive: [1]; [7] 2% | [1]; [8] 67% | [1]; at 50.0 µM 47% | [2]; [7] 0% | [3]; [7] 3% | [4]; [7] 2% | [5]; [7] -6% | [5]; at 50.0 µM 64.6% | [6]; [7] -1%
active: [2]; [8] 82% | [2]; at 50.0 µM 81.3% | [3]; [8] 71% | [3]; at 50.0 µM 84.7% | [4]; [8] 80% | [4]; at 50.0 µM 79.8% | [5]; [8] 93% | [6]; [8] 86% | [6]; at 50.0 µM 84.3%

Cc1ccc(C(Cc2ccc(N3C(N)=NC(N)=NC3(C)C)cc2)C(=O)Nc2ccc(S(=O)(=O)F)cc2)cc1 (centres undefined)
active: [1]; [8] 99% | [1]; at 50.0 µM 99.2% | [2]; [8] 99% | [2]; at 50.0 µM 99.6% | [3]; [8] 99% | [3]; at 50.0 µM 99.8% | [4]; [8] 99% | [4]; at 50.0 µM 98.8% | [5]; [8] 99% | [5]; at 50.0 µM 98.8% | [6]; [8] 99% | [6]; at 50.0 µM 99.5%
inactive: [1]; [7] 7% | [2]; [7] 45% | [3]; [7] 1% | [4]; [7] 7% | [5]; [7] -1% | [6]; [7] 4%

Oc1ccc([Te]CCNCC[Te]c2ccc(O)cc2)cc1
inactive: [1]; [7] 58% | [1]; [8] 58% | [1]; at 50.0 µM 40.8% | [2]; [7] 37% | [2]; [8] 37% | [2]; at 50.0 µM 0.3% | [3]; [7] 40% | [3]; [8] 40% | [3]; at 50.0 µM 16.1% | [4]; [7] 13% | [4]; [8] 13% | [4]; at 50.0 µM 48.3% | [5]; [7] 29% | [5]; [8] 29% | [5]; at 50.0 µM 30.9% | [6]; [7] 36% | [6]; [8] 36%
active: [6]; at 50.0 µM 71.5%

CCC[CH2][Sn]1([CH2]CCC)[O]CC(CN2CCCC2)[O]1 (centres undefined)
inactive: [1]; [7] 30% | [2]; [7] 28% | [3]; [7] 46% | [4]; [7] 26% | [5]; [7] 36% | [6]; [7] 48%
active: [1]; [8] 96% | [1]; at 50.0 µM 83.8% | [2]; [8] 98% | [2]; at 50.0 µM 87.3% | [3]; [8] 97% | [3]; at 50.0 µM 84.2% | [4]; [8] 95% | [4]; at 50.0 µM 82.3% | [5]; [8] 97% | [5]; at 50.0 µM 86.9% | [6]; [8] 97% | [6]; at 50.0 µM 82.2%
